Assay results as given in PubChem BioAssay (NCI).
This is part of a sample that, as a whole, favours compounds with a hit. Of some 83,000 tested, about 20% had one in any assay.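 Each cell line was grown in a 96-well plate and treated with one concentration of compound for 48 hours. Values below 10 were considered active.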 Activity calls are given as the source filed them.

Key:
Experiment in all cases: NCI-60 one-dose screen, 48 h (100 = growth as untreated, 0 = no growth, -100 = all killed)
Conditions in all cases: 10 µM unless noted
NCI-H23 lung = system: NCI-H23 lung
NCI-H226 lung = system: NCI-H226 lung
NCI-H322M lung = system: NCI-H322M lung
HOP-62 NSCLC = system: HOP-62 NSCLC
NCI-H460 lung = system: NCI-H460 lung
HOP-92 NSCLC = system: HOP-92 NSCLC
NCI-H522 lung = system: NCI-H522 lung
A549/ATCC NSCLC = system: A549/ATCC NSCLC
786-0 renal = system: 786-0 renal
COLO 205 colon = system: COLO 205 colon

Measured: growth

Cc1cc(N/N=C/c2nc(-c3ccc(Cl)cc3)oc2C)c2cc(Br)ccc2n1
inactive: NCI-H23 lung 96.4% | NCI-H226 lung 92.9% | NCI-H322M lung 72.5% | HOP-62 NSCLC 100% | HOP-92 NSCLC 69.6% | A549/ATCC NSCLC 17.1% | 786-0 renal 24.6% | COLO 205 colon 91.6%
active: NCI-H460 lung -47.4% | NCI-H522 lung -1.02%

CCOC(=O)c1cnc2ccc(Br)cc2c1Nc1cccc(S(=O)(=O)NC)c1
inactive: NCI-H23 lung 84.7% | NCI-H226 lung 90.8% | NCI-H322M lung 98.3% | HOP-62 NSCLC 92.3% | NCI-H460 lung 102% | HOP-92 NSCLC 102% | NCI-H522 lung 83.6% | A549/ATCC NSCLC 104% | 786-0 renal 103% | COLO 205 colon 128%

COc1cnc2c(c1)C(=O)c1c-2n(CCCN2CCN(C)CC2)c(=O)c2cc([N+](=O)[O-])ccc12
active: NCI-H23 lung -46.4% | NCI-H322M lung -56.9% | HOP-62 NSCLC -61.3% | NCI-H460 lung -74.5% | HOP-92 NSCLC -57.7% | NCI-H522 lung -37.6% | A549/ATCC NSCLC -78.9% | 786-0 renal -87.1% | COLO 205 colon -5.87%
inactive: NCI-H226 lung 79.3%

CC(C)[C@@H]1CC[C@]2(C(=O)NCCCCN=C(N)N)CC[C@]3(C)[C@H](CC[C@@H]4[C@@]5(C)CCC(=O)C(C)(C)[C@@H]5CC[C@]43C)[C@@H]12
active: COLO 205 colon 2.37%
inactive: NCI-H23 lung 69.3% | NCI-H226 lung 84.1% | NCI-H322M lung 73.8% | HOP-62 NSCLC 72.6% | NCI-H460 lung 58.9% | HOP-92 NSCLC 57.6% | NCI-H522 lung 19.5% | A549/ATCC NSCLC 80.9% | 786-0 renal 70.7%

O=C(Nc1cccc2c1C(=O)c1cccc(Nc3cccc4c3C(=O)c3cccc(NC(=O)c5ccccc5)c3C4=O)c1C2=O)c1ccccc1
inactive: NCI-H23 lung 108% | NCI-H226 lung 102% | NCI-H322M lung 112% | HOP-62 NSCLC 104% | NCI-H460 lung 113% | HOP-92 NSCLC 90.7% | NCI-H522 lung 112% | A549/ATCC NSCLC 90.1% | 786-0 renal 117% | COLO 205 colon 117%

COc1cc(NC(N)=NCC(C)(C)COc2ccc(C(F)(F)F)cc2)cnc1C#N
inactive: NCI-H23 lung 64.9% | NCI-H226 lung 68.7% | NCI-H322M lung 53.1% | HOP-62 NSCLC 68.5% | NCI-H460 lung 58% | NCI-H522 lung 57.6% | A549/ATCC NSCLC 72.5% | 786-0 renal 61.4% | COLO 205 colon 59.9%
active: HOP-92 NSCLC -9.25%

COc1cc(OC)c(/C=C/S(=O)(=O)Cc2cnc(OC)c(N)c2)c(OC)c1
inactive: NCI-H23 lung 30.8% | NCI-H226 lung 64.3% | NCI-H322M lung 33.2% | HOP-62 NSCLC 23.8% | HOP-92 NSCLC 85.9% | 786-0 renal 16.2%
active: NCI-H460 lung 9.05% | NCI-H522 lung -2.15% | A549/ATCC NSCLC 9.4% | COLO 205 colon -49.2%

O=C([C@@H](COCc1ccccc1)N1C(=O)[C@@H](N2C(=O)OC[C@@H]2c2ccccc2)[C@H]1/C=C/c1ccccc1)N1CCC(CCN2CCCCC2)CC1
inactive: NCI-H23 lung 87% | NCI-H226 lung 93.8% | NCI-H322M lung 83.2% | HOP-62 NSCLC 77.8% | NCI-H460 lung 94.2% | HOP-92 NSCLC 76.1% | NCI-H522 lung 57.1% | A549/ATCC NSCLC 75.4% | 786-0 renal 83.3% | COLO 205 colon 65.1%

COCCCN=C(N)c1ccc(NC(=O)c2ccc(C(=O)Nc3ccc(C(N)=NCCCOC)cc3)cc2)cc1
inactive: NCI-H23 lung 82.1% | NCI-H226 lung 90.7% | NCI-H322M lung 90.5% | HOP-62 NSCLC 81.6% | NCI-H460 lung 102% | HOP-92 NSCLC 134% | NCI-H522 lung 97.5% | A549/ATCC NSCLC 106% | 786-0 renal 87.7% | COLO 205 colon 105%

COc1ccc2nc(NC(=O)c3cccnc3Nc3cc(OC)c(OC)c(OC)c3)sc2c1
active: NCI-H322M lung -54.3% | NCI-H460 lung 0.16% | HOP-92 NSCLC -64.6% | A549/ATCC NSCLC -32.2% | 786-0 renal -66.9%
inactive: NCI-H23 lung 22.6% | NCI-H226 lung 10.9% | HOP-62 NSCLC 16.7% | NCI-H522 lung 13.3% | COLO 205 colon 123%

CC[C@@H](C)OC(=O)c1nn(C(C)=O)c2ccccc12
inactive: NCI-H23 lung 91.6% | NCI-H226 lung 85.1% | NCI-H322M lung 107% | HOP-62 NSCLC 105% | NCI-H460 lung 112% | HOP-92 NSCLC 104% | NCI-H522 lung 87.1% | A549/ATCC NSCLC 90% | 786-0 renal 103% | COLO 205 colon 108%

CC(C)CC(CC1=CCC2CC1C2(C)C)C1=C(O)C(C)(C)C(=O)C(C)(C)C1=O (stereo not given)
inactive: NCI-H226 lung 13.7%
active: NCI-H23 lung 5.33% | NCI-H322M lung 9.97% | HOP-62 NSCLC -4.19% | NCI-H460 lung 4.62% | HOP-92 NSCLC -27.4% | NCI-H522 lung 3.54% | A549/ATCC NSCLC 0.788% | 786-0 renal 6.76% | COLO 205 colon -65.7%
